The values that follow come from PubChem BioAssay.

Several values for one entry are separate records, joined by “and”; a condition that tells them apart may be missing. Identical values can stand only once. Peptide text beside a SMILES is read from it. * marks the point of attachment. CH2Cl = ClC*

This test is described as follows: viability loss with induced miR-34 in A549 – imaging, A549 dox-inducible miR-34, nuclei and caspase counts, primary screen (AID 1347080). Further: test concentration not given here. The conditions noted are these: A549 miR-34 inducible, Hoechst nuclei count, 48 h; measured here: total cells without miR-34 induction.
For the molecule `N#CC(C#N)=NNc1ccc(OC(F)(F)F)cc1`, the cell count was 1130. `CCCC(=O)N[C@H]1CCOC1=O` registered a cell count of 6650. Molecule `CCCCC/C=C\C/C=C\C/C=C\C/C=C\CCCC(=O)NC(CO)CO` yielded a cell count of 5870. For `C=C(C)[C@@H]1CCC(C)=C[C@H]1c1c(C)cc(O)cc1O`, the cell count was determined as 5510. In turn, `CCCCCC(=O)N[C@H]1CCOC1=O` displayed a cell count of 6120.

In the case of `C=C1[C@@H](C)[C@H]2[C@H](Cc3ccccc3)NC(=O)C23[C@H](OC(C)=O)/C=C/[C@](C)(O)C(=O)[C@@H](C)C/C=C/[C@H]3[C@@H]1O` (stereo not given in full), the cell count amounted to 762. Regarding `CCCCC/C=C\C/C=C\C/C=C\C/C=C\CCCC(=O)NCCCC(=O)O`, the cell count worked out at 5760. Molecule `CC1OC(O[C@H]2C[C@@H](O)[C@]3(CO)[C@H]4[C@H](O)C[C@]5(C)[C@@H](C6=CC(=O)OC6)CC[C@]5(O)[C@@H]4CC[C@]3(O)C2)C(O)C(O)C1O` (stereo not given in full) showed a cell count of 356.

Consider `N[C@H]1C[C@@H]1c1ccccc1`, for which the cell count was 9180 and 10500. Next, `CCCCC/C=C\C/C=C\C/C=C\C/C=C\CCCC(=O)Nc1cccc([N+](=O)[O-])c1`: 5590; `CCCCCC(/C=C/C=O)OO` (stereo not given): 5860; `CCCCC/C=C\C/C=C\C/C=C\C/C=C\CCCC(=O)OCCN`: 5820. `Cc1cc(C(C#N)c2ccc(Cl)cc2)c(Cl)cc1NC(=O)c1cc(I)cc(I)c1O` (stereo not given): the cell count was 8560 and 8730 and 10400. With `C[C@H](N)C(=O)N[C@@H](C)C(=O)N[C@@H](Cc1ccccc1)C(=O)CCl` (H-Ala-Ala-Phe-CH2Cl) the figure was 3680; with `CC[C@@]1(O)C(=O)OCc2c1cc1n(c2=O)-c2cc3ccccc3nc2C1`, 1300; with `CC(C)(O)[C@H]1O[C@H]2CC[C@@]3(C)[C@@](O)(CC[C@H]4Cc5c([nH]c6ccccc56)[C@@]43C)C2=CC1=O`, 3460. `CCNC(=O)[C@H]1O[C@@H](n2cnc3c(N)ncnc32)[C@@H](O)C1O` (stereo not given in full) gave a cell count of 6360. In turn, `CO/C1=C\C(C)=C\[C@@H](C)[C@@H](O)[C@@H](C)C/C(C)=C/C=C/[C@H](OC)[C@@H]([C@@H](C)[C@@H](O)[C@H](C)[C@@]2(O)C[C@@H](O)[C@H](C)[C@@H](C(C)C)O2)OC1=O` returned a cell count of 2860. With `CCCCC/C=C\C/C=C\C/C=C\C/C=C\CCCC(=O)NCCOP(=O)(O)O` the figure was 5880. With `CCCCC/C=C\C/C=C\C/C=C\C/C=C\CCCC(=O)NC[C@@H](C)O` the figure was 6030. `CO[C@@H]1C[C@@H](C[C@H]2CC[C@H](C)[C@H]([C@@H](C)C(=O)O)O2)O[C@]2(O[C@](C)([C@H]3CC[C@@](C)([C@@H]4O[C@@H]([C@H]5O[C@@](O)(CO)[C@H](C)C[C@@H]5C)C[C@@H]4C)O3)C[C@H]2C)[C@@H]1C` displayed a cell count of 1800.

`CCCCC/C=C\C/C=C\C/C=C\C/C=C\CCCC(=O)N[C@@H](C)CO` yielded a cell count of 5940. `COC(C/C=C/C=C/CC/C=C\CC(C)/C=C\C(=C/C(=O)O)CC(=O)O)/C(C)=C\C=C(/C)C(=O)O` (stereo not given) registered a cell count of 5870. In the case of `CNCCCCCCN(C)N(O)N=O`, the cell count came out at 6050. For `CCCCCCCC/C=C\CCCCCCCC(=O)Nc1ccccc1`, the cell count amounted to 5950. Next, `CCCCC/C=C\C/C=C\C/C=C\C/C=C\CCCC(=O)NOCCO`: 5910; `C=C1[C@@H](C)[C@H]2[C@H](Cc3ccccc3)NC(=O)[C@]23OC(=O)/C=C/[C@H](O)CCC[C@@H](C)C/C=C/[C@H]3[C@@H]1O`: 1060.

On to `CCCCCCC(=O)O[C@H]1CC[C@H]2[C@@H]3C[C@H](O)C4=CC(=O)CC[C@]4(C)[C@H]3CC[C@]12C`, for which the cell count is 5520. Take `CCCCC/C=C\C/C=C\C/C=C\C/C=C\CCCC(=O)O[C@H](COC(=O)CCCCCCCCCCCCCCCCC)COP(=O)([O-])OCC[N+](C)(C)C`: the cell count worked out at 5650. With `C[C@@]1(CO)[C@H](O)CC[C@@]2(C)[C@H]1CC[C@H]1C[C@@H]3C[C@@]12CC[C@]3(O)CO` the figure was 2350; with `COC[C@H]([C@@H](O)[C@@H](O)C(=O)NCC[C@@H](C)c1nc(/C=C/C[C@H]2OC3(C[C@H](O)[C@H]2C)OC([C@@H](C[C@@H](O)[C@@H](C)[C@@H](O)[C@@H](C)/C=C(C)/C(C)=C/C=C/C(C)=C\C#N)OC)[C@@H](OP(=O)(O)O)C3(C)C)co1)N(C)C` (stereo not given in full), 312.

The molecule `OOCCC/C=C/c1ccccc1` displayed a cell count of 5970. For `COc1cc(/C=C\c2ccc(OC)c(O)c2)cc(OC)c1`, the cell count came to 1220. `CCCCC/C=C\C/C=C\C/C=C\C/C=C\CCCC(=O)N[C@H](C)COP(=O)(O)O`: the cell count turned out to be 5460. With `CCCCC/C=C\C/C=C\C/C=C\C/C=C\CCCC(=O)Nc1ccc(O)cc1C` the figure was 5870; with `CC(C)CC(NP(=O)(O)OC1OC(C)C(O)C(O)C1O)C(=O)NC(Cc1c[nH]c2ccccc12)C(=O)O` (stereo not given), 9510. Molecule `COC[C@H]1OC(=O)c2coc3c2[C@@]1(C)C1=C(C3=O)[C@@H]2CCC(=O)[C@@]2(C)C[C@H]1OC(C)=O` gave a cell count of 1560. Regarding `COC(=O)[C@@]1(O)CC2OC1(C)n1c3ccccc3c3c4c(c5c6ccccc6n2c5c31)C(=O)NC4` (stereo not given in full), the cell count was 2410. Regarding `C/C1=C/C(=O)O[C@@H]2C[C@@H](CC[C@H](C)/C=C\CC1)O[C@@](O)([C@@H]1CSC(=O)N1)C2`, the cell count was 888.

As for `CCOC(=O)CN1C(=O)CC(C[C@@H](O)C2C[C@@H](C)C[C@H](C)C2=O)CC1=O` (stereo not given in full), the cell count worked out at 4910.
